Inconclusive results are not listed. Active and inactive are the calls of the source. Calls come from the whole dose curve; as a rule, active = well fitted inhibition curve with a large enough effect; inconclusive = small, poorly fitted or top-dose-only effect; inactive = flat fitted curve, though single readings scatter.
Target: Ferritin light chain (Equus caballus) (UniProt P02791)
Experiment: Confirmation Assay for Identification of Novel General Anesthetics; note: nearly all actives have a fitted effect of over 40% in size
Details: apoferritin 1-aminoanthracene fluorescence displacement
Summary of the method: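 Horse apoferritin (10 uM) pre-loaded with 1-AMA (50% saturated, PBS) exposed to compounds 10 min at room temperature; loss of 1-AMA fluorescence (380/535 nm) scaled between free and bound ligand, curves fitted with Hill equation.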
Potency is the fitted concentration of half-maximal effect.

Chain of Ferritin light chain (Equus caballus) (P02791 2-175 limits assumed): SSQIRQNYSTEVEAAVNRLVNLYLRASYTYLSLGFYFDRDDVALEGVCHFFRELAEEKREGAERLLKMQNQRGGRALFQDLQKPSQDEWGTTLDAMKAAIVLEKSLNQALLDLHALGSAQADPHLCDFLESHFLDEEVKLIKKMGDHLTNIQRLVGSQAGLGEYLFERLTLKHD

With `N#Cc1ccc(NC(=O)COC(=O)CNC(=O)C2CCCCC2)cc1` the Potency was 15.8 µM (active).
For `CCc1c(O)nc(SC2CC(=O)N(c3ccccc3)C2=O)[nH]c1=O` (stereo not drawn), the Potency was 31.6 µM (active).
`COc1ccc(CNC(=O)COC(=O)CCC2CCCCC2)cc1` was tested, and the Potency was 15.8 µM (active).
For `Nc1nc(C23CC4CC(CC(C4)C2)C3)cs1`, the Potency was 7.94 µM (active).
`Cc1cccc(N(C(=O)Nc2ccccc2)C2=NCC(C)S2)c1` (stereo not drawn) was tested, and the Potency was 25.1 µM (active).
`Cc1ccccc1Nc1cccc2nonc12` was tested, and the Potency was 20 µM (active).
`O=C(CSC(=S)N1CCCCC1)c1ccccc1` was tested, and the Potency was 15.8 µM (active).
For `CC1CCCN(C(=O)COc2ccc(Nc3ccccc3)cc2)C1` (stereo not drawn), the Potency was 25.1 µM (active).
In the case of `Cc1ccc(Cl)cc1NC(=O)C1COc2ccccc2O1` (stereo not drawn), the Potency is reported as 20 µM (active).
For `Cc1ccc(NC(=O)COC(=O)CSC(=S)N2CCOCC2)cc1`, the Potency was 15.8 µM (active).
`Oc1ccc(Cc2ncc(C(F)(F)F)cc2Cl)cc1` was tested, and the Potency was 15.8 µM (active).
`Cc1nnc(SCc2ccc(F)cc2Cl)s1` was tested, and the Potency was 22.4 µM (active).
For `Cc1cccc(NC(=O)N2CCCCCC2)c1C`, the Potency was 8.91 µM (active).
With `O=S(N1CCc2ccccc21)C12CC3CC(CC(C3)C1)C2` (stereo not drawn) the Potency was 12.6 µM (active).
`Fc1ccccc1CSc1nncn1NC/C=C/c1ccccc1` was tested, and the Potency was 31.6 µM (active).
`Cc1ccccc1NCc1ccccc1O` was tested, and the Potency was 15.8 µM (active).
For `Cc1cccc(C(=O)N2CCCCCC2)c1`, the Potency was 22.4 µM (active).
For `Clc1ccc(CNc2ccccn2)cc1`, the Potency was 15.8 µM (active).
`c1cc2cn[nH]c2cc1NC1CCCCCC1` was tested, and the Potency was 15.8 µM (active).
`Nc1ccc(CSc2ccc(Cl)cc2)cc1` was tested, and the Potency was 15.8 µM (active).
`O=C(NCc1ccccc1)Nc1cccn(Cc2ccccc2)c1=O` was tested, and the Potency was 8.91 µM (active).
`CNc1nc(C23CC4CC(CC(C4)C2)C3)cs1` was tested, and the Potency was 15.8 µM (active).
`Fc1ccccc1SCc1nnc(-c2ccccc2Br)o1` was tested, and the Potency was 15.8 µM (active).
For `O=C(COC(=O)CC1CC2CCC1C2)NC(=O)NCc1ccco1` (stereo not drawn), the Potency was 22.4 µM (active).
`CCC(CC)C(=O)Nc1ccc(Cl)c(Cl)c1` was tested, and the Potency was 14.1 µM (active).
In the case of `CC1CCCCN1S(=O)(=O)Cc1ccccc1Cl` (stereo not drawn), the Potency is reported as 14.1 µM (active).
With `Cc1ccc(-c2ccc(=O)n(CC(=O)NCCc3ccccc3)n2)cc1` the Potency was 6.31 µM (active).
`Cc1csc(Nc2ccc(Cl)cc2)n1` was tested, and the Potency was 31.6 µM (active).
`O=C1CC(c2ccc(O)cc2)Oc2ccccc21` (stereo not drawn) was tested, and the Potency was 15.8 µM (active).
`Oc1ccc(C(=S)N2CCCCC2)cc1Cl` was tested, and the Potency was 17.8 µM (active).
For `CN(CC(=O)Nc1ccccc1Cl)C1CCCCC1`, the Potency was 15.8 µM (active).
For `COc1cccc(NC(=O)CN2C(=O)NC(C)(CCC(C)C)C2=O)c1` (stereo not drawn), the Potency was 17.8 µM (active).
For `O=C(NC12CC3CC(CC(C3)C1)C2)c1ccco1`, the Potency was 14.1 µM (active).
For `Cc1ccc(NCc2ccccc2)cc1`, the Potency was 10 µM (active).
`CC1(c2ccc(NC(=O)c3ccccc3F)cc2)CC1(Cl)Cl` (stereo not drawn) was tested, and the Potency was 12.6 µM (active).
`Cc1ccc(NC2CCCN(C(=O)c3cccs3)C2)cc1C` (stereo not drawn) was tested, and the Potency was 15.8 µM (active).
For `O=c1c2ccccc2nnn1Cc1ccccc1Cl`, the Potency was 15.8 µM (active).
For `CC1Cc2ccccc2N1C(=O)CSc1nnnn1C` (stereo not drawn), the Potency was 28.2 µM (active).

Source: PubChem BioAssay AID489008 (National Center for Advancing Translational Sciences (NCATS), 2010)
